How the values were obtained:
Experiment in all cases: log2 ratio of Biotin-Ahx-Ub-VS probe labelling (fragment/DMSO); higher = less target engagement (more negative = stronger competition), active = hit call of the paper (q ≤ 0.05, log2 ratio ≤ -1)
Conditions in all cases: compound concentration: 200 uM; treatment time: 3 h
[1] = target: T1, USP19 (UniProt O94966)
T1 sequence (whole entry): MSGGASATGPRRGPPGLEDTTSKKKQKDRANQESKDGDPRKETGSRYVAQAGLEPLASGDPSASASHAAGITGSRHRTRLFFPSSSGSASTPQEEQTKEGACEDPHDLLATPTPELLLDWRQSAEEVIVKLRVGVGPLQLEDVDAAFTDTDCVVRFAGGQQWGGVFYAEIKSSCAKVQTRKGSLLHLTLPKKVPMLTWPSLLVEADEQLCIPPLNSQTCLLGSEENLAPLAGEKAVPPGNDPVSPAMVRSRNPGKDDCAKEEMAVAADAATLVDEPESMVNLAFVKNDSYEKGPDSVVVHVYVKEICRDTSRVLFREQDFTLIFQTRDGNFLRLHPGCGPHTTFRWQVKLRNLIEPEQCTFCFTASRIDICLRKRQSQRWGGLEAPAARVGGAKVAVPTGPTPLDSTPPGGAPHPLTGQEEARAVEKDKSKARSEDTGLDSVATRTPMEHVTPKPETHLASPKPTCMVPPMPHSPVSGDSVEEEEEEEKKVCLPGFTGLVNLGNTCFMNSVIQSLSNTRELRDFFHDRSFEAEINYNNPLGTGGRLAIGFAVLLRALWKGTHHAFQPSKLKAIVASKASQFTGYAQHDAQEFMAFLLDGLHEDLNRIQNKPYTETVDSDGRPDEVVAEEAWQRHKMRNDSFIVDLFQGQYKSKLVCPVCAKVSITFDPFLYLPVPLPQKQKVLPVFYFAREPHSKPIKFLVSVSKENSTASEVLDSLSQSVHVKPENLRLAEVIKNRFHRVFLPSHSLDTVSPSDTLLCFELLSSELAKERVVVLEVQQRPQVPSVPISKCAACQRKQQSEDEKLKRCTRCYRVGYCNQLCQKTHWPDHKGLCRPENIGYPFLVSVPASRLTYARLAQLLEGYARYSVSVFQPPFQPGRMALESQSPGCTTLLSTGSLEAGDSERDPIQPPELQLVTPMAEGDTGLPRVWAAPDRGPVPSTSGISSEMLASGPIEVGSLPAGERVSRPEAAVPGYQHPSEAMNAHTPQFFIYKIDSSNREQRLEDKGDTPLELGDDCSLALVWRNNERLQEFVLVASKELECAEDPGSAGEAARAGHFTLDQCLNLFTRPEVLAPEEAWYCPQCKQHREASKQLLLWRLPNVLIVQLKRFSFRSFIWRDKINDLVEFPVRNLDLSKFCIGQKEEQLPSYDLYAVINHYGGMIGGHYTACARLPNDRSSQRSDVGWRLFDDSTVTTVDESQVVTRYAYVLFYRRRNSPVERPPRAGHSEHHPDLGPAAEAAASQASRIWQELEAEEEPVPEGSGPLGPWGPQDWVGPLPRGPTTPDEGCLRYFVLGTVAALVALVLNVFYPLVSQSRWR
Procedure, shortened: (§1)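 Labelled DUBs from HEK293T lysate were NeutrAvidin-enriched, digested with LysC and trypsin, and run by diaPASEF LC-MS/MS. Before that, each 495 µg sample in Tris/CHAPS/IGEPAL buffer with protease inhibitors was treated in triplicate with fragment at 200 µM or vehicle for 3 h, then with Biotin-Ahx-Ub-VS at 0.5 µM final for 1 h. Values are average log2 ratios of fragment over vehicle by unpaired t-test, based on global-median-normalised Spectronaut label-free quantities from proteins with ≥2 unique peptides.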

[2] = target: T2, USP22 (UniProt Q9UPT9)
T2 sequence (whole entry): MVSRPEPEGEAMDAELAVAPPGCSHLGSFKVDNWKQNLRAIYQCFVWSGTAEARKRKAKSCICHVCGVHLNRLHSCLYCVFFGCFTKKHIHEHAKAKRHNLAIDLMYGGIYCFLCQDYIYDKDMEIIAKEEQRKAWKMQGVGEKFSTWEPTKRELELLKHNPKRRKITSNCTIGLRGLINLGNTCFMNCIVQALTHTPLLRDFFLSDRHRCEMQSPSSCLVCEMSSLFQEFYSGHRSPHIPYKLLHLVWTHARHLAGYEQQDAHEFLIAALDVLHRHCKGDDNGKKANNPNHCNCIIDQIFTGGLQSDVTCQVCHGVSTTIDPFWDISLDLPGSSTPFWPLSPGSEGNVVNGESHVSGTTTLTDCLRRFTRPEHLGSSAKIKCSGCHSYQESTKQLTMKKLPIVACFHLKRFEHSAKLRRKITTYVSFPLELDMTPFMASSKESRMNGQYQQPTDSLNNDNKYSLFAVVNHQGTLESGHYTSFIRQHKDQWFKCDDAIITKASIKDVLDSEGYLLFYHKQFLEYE
Procedure, shortened: as §1

[3] = target: USP24 (UniProt Q9UPU5)
Chain of USP24 (Q9UPU5 whole entry): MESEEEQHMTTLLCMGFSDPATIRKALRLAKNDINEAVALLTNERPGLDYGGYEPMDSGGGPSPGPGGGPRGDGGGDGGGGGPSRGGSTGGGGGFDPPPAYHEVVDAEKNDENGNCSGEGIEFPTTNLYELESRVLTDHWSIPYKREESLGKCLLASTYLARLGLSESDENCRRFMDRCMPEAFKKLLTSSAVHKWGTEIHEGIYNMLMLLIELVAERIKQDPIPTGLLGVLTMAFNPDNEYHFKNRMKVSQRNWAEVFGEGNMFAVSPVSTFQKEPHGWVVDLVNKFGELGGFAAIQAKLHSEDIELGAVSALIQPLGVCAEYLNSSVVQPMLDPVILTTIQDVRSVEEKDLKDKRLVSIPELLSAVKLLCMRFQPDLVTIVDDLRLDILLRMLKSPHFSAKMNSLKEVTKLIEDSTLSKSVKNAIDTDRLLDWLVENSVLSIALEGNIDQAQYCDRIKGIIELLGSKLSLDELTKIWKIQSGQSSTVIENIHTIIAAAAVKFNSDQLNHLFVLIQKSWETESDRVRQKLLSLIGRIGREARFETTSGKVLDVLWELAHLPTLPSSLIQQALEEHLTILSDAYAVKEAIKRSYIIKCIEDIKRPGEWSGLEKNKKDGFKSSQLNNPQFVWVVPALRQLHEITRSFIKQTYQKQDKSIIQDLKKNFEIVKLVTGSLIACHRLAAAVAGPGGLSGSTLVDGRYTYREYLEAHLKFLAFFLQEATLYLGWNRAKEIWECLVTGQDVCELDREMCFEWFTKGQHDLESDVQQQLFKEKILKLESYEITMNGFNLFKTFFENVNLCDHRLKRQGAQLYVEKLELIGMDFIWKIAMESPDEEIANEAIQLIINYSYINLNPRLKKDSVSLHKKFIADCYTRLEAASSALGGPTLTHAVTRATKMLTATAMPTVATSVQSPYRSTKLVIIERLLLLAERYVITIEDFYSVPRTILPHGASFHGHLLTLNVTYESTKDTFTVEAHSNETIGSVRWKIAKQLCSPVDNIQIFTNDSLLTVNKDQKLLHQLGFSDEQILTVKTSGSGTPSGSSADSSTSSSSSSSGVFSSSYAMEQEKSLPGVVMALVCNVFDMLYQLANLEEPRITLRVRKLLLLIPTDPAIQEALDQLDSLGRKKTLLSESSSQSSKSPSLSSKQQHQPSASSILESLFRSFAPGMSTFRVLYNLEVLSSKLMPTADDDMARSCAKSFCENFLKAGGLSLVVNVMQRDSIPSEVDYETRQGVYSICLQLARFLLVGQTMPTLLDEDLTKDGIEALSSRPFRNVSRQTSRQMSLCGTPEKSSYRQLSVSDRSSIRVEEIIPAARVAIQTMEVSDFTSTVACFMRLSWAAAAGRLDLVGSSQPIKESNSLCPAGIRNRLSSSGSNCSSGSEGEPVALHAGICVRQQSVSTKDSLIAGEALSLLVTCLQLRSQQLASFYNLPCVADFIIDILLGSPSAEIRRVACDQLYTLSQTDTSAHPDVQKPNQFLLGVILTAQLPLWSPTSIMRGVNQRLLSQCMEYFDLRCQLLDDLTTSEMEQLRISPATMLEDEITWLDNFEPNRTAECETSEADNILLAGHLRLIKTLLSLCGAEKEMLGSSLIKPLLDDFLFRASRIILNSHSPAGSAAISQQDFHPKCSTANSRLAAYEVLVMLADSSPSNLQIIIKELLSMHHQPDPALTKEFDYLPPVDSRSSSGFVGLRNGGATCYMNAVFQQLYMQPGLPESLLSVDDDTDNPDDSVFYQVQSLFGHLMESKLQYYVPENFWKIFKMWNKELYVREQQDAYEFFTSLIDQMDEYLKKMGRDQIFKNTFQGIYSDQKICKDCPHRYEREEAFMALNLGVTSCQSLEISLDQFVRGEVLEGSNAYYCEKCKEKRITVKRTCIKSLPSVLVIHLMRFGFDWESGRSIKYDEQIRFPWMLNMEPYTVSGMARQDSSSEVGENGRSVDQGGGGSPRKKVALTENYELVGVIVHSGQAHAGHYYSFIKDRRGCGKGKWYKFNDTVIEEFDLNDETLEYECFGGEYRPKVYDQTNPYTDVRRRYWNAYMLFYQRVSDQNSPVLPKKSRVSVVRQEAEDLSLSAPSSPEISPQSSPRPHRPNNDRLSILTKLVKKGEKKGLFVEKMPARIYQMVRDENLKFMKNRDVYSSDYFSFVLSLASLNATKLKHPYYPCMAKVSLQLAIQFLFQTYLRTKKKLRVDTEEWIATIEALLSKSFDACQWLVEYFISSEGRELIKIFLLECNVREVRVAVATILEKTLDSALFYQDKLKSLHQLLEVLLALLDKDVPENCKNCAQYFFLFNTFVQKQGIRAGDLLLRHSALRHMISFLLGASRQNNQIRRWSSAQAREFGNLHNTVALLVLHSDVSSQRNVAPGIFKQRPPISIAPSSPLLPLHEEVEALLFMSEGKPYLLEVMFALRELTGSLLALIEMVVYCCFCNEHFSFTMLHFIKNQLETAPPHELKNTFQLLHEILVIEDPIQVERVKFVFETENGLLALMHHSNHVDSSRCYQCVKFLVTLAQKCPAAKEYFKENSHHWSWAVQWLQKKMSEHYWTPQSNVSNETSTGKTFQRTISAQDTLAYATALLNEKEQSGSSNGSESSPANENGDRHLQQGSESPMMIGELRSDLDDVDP
Procedure, shortened: as §1

[4] = target: T3, USP25 (UniProt Q9UHP3)
T3 sequence (whole entry): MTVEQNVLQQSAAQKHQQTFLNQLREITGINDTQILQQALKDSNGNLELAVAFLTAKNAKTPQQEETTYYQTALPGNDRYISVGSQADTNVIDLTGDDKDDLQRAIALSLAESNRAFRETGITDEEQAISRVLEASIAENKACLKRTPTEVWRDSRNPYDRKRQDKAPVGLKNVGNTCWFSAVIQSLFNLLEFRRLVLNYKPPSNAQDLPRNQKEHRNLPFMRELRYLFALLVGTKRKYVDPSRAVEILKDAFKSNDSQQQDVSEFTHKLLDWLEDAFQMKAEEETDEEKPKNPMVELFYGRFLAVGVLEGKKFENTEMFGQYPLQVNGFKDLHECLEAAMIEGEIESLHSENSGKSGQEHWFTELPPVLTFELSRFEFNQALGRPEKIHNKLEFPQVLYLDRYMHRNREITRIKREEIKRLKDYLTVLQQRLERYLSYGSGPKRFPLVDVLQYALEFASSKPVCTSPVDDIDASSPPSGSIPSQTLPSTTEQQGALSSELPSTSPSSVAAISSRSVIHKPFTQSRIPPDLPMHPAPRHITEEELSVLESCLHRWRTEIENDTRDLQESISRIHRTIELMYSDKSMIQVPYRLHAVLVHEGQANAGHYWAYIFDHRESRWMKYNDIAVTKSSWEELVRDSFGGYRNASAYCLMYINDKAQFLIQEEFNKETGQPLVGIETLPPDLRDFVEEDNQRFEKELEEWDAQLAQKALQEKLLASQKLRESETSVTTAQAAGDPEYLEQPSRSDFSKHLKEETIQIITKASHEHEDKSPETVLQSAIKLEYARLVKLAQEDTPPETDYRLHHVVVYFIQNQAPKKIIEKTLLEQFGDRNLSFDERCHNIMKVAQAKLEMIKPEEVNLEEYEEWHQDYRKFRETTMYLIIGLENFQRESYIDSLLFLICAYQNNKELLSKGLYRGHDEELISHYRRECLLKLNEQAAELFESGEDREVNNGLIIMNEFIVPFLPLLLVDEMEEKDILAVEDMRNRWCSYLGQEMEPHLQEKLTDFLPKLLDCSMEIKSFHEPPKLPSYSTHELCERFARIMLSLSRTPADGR
Procedure, shortened: as §1

[5] = target: T4, USP28 (UniProt Q96RU2)
T4 sequence (whole entry): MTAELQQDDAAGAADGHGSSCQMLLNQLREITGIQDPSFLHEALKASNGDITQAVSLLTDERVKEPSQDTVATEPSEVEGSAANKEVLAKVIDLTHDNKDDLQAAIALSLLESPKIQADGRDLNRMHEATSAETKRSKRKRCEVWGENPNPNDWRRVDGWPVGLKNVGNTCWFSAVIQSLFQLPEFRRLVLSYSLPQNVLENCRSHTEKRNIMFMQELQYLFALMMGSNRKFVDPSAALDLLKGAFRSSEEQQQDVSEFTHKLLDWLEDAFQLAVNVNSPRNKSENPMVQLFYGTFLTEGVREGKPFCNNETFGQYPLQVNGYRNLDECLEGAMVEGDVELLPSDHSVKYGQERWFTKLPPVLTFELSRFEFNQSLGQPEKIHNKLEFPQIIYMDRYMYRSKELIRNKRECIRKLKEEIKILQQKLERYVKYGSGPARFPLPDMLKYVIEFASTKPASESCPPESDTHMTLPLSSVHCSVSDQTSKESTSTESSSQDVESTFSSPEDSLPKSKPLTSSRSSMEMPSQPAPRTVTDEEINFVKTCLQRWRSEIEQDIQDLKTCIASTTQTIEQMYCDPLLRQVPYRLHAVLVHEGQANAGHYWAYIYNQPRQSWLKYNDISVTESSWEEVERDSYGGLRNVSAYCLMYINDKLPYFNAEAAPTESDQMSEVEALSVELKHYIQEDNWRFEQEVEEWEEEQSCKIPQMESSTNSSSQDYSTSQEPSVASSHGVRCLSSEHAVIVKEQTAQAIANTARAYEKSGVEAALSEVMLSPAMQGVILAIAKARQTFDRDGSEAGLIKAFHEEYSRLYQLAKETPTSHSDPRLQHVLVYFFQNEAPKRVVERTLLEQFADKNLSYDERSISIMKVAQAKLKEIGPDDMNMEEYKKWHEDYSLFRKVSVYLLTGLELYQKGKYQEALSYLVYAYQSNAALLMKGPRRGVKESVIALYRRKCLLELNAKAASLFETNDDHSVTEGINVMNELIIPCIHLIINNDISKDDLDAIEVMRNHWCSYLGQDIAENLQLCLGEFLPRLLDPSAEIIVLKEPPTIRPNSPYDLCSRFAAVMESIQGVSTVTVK
Procedure, shortened: as §1

Measured: log2 ratio of Biotin-Ahx-Ub-VS probe labelling

CN(C)S(=O)(=O)c1ccccc1CNC(=O)CCl
inactive: [1] 0.0268 | [2] -0.12 | [3] -0.108 | [4] -0.258 | [5] -0.239

Reference: the supplement of paper PMC11732987, “Enantioselective OTUD7B fragment discovery through chemoproteomics screening and high-throughput optimisation” (Communications Chemistry, 2025)
